Experimental data from PubChem BioAssay (NCI).
This is part of a sample that, as a whole, favours compounds with a hit. Of some 83,000 tested, about 20% had one in any assay.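 Results are percent growth after 48 hours of single-concentration exposure. 100 means growth as in untreated cells, lower positive values show inhibition; negative values down to -100 show cell death.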 Values without a mark were called inactive. The source made the active and inactive calls. The calls were made as follows: active = growth percent below 10; inactive = the rest.

tested on: HL-60(TB) leukemia; experiment: NCI-60 one-dose screen, 48 h (100 = growth as untreated, 0 = no growth, -100 = all killed); settings: 10 µM unless noted

SMILES	growth
Cn1c(-c2c(N)n(Cc3cccnc3)c3nc(C#N)c(C#N)nc23)nc2ccccc21	50.3%
COc1ccc(-c2ccccc2)cc1-c1c(Nc2cc(Cl)cc(Cl)c2O)c(=O)c1=O	-29.8% (active)
COc1ccc(-c2nc3c(ncc4ccc(=O)[nH]c43)s2)cc1	80.1%
Cc1ccccc1N1CCN(C(=S)c2ccccc2)CC1	108%
COc1ccc(Cn2cc3c(c2)-c2oncc2CC3)cc1	24.5%
O=C(NO)c1ccc(Cn2c(=O)n(CCc3ccccc3)c(=O)c3ccccc32)cc1	36.2%
CC/C(=N\Nc1nc2ccccc2n1C)c1ccccn1	-29.4% (active)
COc1ccc(-c2cc(Cc3cccs3)c(=O)n(Cn3cncn3)n2)cc1	107%
Cc1nn(C)c2ncnc(Nc3ccccc3Br)c12	94.3%
CCN(CC)CC(O)CNc1ccnc2cc(Cl)c(Cl)cc12 (stereo not given)	92.2%
COC(=O)N1CC(Oc2ccccn2)C2CC1c1ccccc1O2 (stereo not given)	99.8%
Cc1nc2sc(C(=O)Nc3cccc(Cl)c3C)c(N)c2cc1C(O)c1ccccc1 (stereo not given)	-42.3% (active)
COC(=O)c1nc(N)nc(C(=O)OC)c1C(=O)c1ccc(F)cc1	115%
O=C(NCc1ccco1)C1CCN(S(=O)(=O)c2ccc(Cl)cc2)CC1	19.1%
O=C(Nc1cccc(-n2cc(-c3ccncc3)c(-c3cc(O)cc(Cl)c3)n2)c1)Nc1ccc(Cl)c(C(F)(F)F)c1	-26.9% (active)
Cc1ccccc1NC(=O)NC(CC(N)=O)c1ccc2c(c1)nc(-c1cccc(Oc3ccc(C(C)(C)C)cc3)c1)n2CCCN1CCCCC1C (stereo not given)	-3.28% (active)
COc1cc(/C=C/C(=O)c2cccc(-n3cc(-c4ccccc4)[nH]c3=O)c2)ccc1O	3.49% (active)
O=C(Nc1cnn2ccc(N3CCC[C@@H]3c3cc(F)ccc3F)nc12)N1CC[C@H](O)C1	126%
CCOc1ccccc1Cn1ccnc1CCc1c(Cl)c(O)cc(O)c1C(=O)OC	106%
Cc1ccc(C(=O)c2ccc(CC(=O)N/N=C/c3ccccc3O)n2C)cc1	87%

SMILES	growth
COc1ccc(NC(=O)c2sc3c(=O)[nH]c(C(F)(F)F)nc3c2C)cc1	106%
CCN(CC)CCOc1ccc(/C(=C(\Cl)c2ccccc2)c2ccccc2)cc1	75.9%
O=C(CCl)N1CCN(C/C=C/c2ccccc2)CC1	102%
Cc1cc(=O)n(C(=S)Nc2ccc(Cl)cc2)c2cc(O)ccc12	111%
CN(C)C(=S)NN=C(c1ccccn1)c1ccccn1	-27.5% (active)
COc1ccc(-c2oc3cc(O)c(OC)c(O)c3c(=O)c2OC)cc1O	-8.34% (active)
CCN(CC)CCNc1ccc([N+](=O)[O-])c2sc3ccccc3c(=O)c12	17%
CCN(CC)CCCC(C)Nc1c2ccc(Cl)cc2nc2ccc(OC)cc12 (stereo not given)	55.3%
Cc1ccc(S(=O)(=O)N(c2ccc(Cl)cc2)c2ccc(Br)cc2C(=O)O)cc1	110%
COc1cc2c(c(OC)c1OC)-c1ccc(NNC(N)=S)c(=O)cc1[C@@H](NC(C)=O)CC2	-13.9% (active)
Cc1[nH]c(C(=O)Nc2ccc(C(=O)N3CCNCC3)cc2OC(C)C)c(Cl)c1Cl	57.4%
CC(C)OP(=O)(CCC(=O)c1c[nH]c2ccccc12)OC(C)C	92.2%
CCN(CC)CCCC(C)Nc1cc(-c2ccc(C(F)(F)F)cc2)c(C#N)c2nc3ccccc3n12 (stereo not given)	-59.8% (active)
CCCCN(CCCC)CC(CN(CC)CC)OC(=O)Nc1ccccc1 (stereo not given)	84.1%
Clc1ccc(N2CCN(CCCN3CCN(c4cccc(Cl)c4)CC3)CC2)cc1	17%
CC(C)NC[C@@H](C(=O)N1CCN(c2ncnc3c2[C@H](C)C[C@H]3O)CC1)c1ccc(Cl)cc1	82%
COc1ccc(C2=NN(c3ccc(S(N)(=O)=O)cc3)C(c3ccc(Cl)cc3)C2)c(O)c1 (stereo not given)	29.9%
CCOC(=O)n1cc(-c2nonc2-c2cn(C)c3ccccc23)c2ccccc21	1.6% (active)
CCn1c(=S)[nH]c2c(=O)n(C)c(=O)n(C)c21	100%
c1ccc(CCNc2c3ccccc3nc3ccccc23)cc1	41.3%
